Assay results as given in PubChem BioAssay AID1456 (Vanderbilt High Throughput Screening Facility, 2008).
About 4,100 (2.2%) of roughly 190,000 compounds were called active. This is one part of a sample in which actives are shown more often than they occur.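 How the source made its calls: active means thallium flux slope and its plate-corrected score both differing from the plate sample mean at a set confidence after two filtering rounds, in either direction; inactive means the rest.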

Target: Solute carrier family 12 member 5 (Homo sapiens) (UniProt Q9H2X9)
Test: KCC2 cotransporter modulators, thallium flux, primary screen, cell-based, HEK293 KCC2, FluoZin-2 fluorescence, MLSMR (AID 1456);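 further: slope of fluorescence scaled to starting intensity during 10 to 20 s after thallium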
Conditions: KCC2 cells, thallium flux FluoZin-2 fluorescence; at 10 µM

Solute carrier family 12 member 5 (Homo sapiens), sequence (Q9H2X9 whole entry, looked up): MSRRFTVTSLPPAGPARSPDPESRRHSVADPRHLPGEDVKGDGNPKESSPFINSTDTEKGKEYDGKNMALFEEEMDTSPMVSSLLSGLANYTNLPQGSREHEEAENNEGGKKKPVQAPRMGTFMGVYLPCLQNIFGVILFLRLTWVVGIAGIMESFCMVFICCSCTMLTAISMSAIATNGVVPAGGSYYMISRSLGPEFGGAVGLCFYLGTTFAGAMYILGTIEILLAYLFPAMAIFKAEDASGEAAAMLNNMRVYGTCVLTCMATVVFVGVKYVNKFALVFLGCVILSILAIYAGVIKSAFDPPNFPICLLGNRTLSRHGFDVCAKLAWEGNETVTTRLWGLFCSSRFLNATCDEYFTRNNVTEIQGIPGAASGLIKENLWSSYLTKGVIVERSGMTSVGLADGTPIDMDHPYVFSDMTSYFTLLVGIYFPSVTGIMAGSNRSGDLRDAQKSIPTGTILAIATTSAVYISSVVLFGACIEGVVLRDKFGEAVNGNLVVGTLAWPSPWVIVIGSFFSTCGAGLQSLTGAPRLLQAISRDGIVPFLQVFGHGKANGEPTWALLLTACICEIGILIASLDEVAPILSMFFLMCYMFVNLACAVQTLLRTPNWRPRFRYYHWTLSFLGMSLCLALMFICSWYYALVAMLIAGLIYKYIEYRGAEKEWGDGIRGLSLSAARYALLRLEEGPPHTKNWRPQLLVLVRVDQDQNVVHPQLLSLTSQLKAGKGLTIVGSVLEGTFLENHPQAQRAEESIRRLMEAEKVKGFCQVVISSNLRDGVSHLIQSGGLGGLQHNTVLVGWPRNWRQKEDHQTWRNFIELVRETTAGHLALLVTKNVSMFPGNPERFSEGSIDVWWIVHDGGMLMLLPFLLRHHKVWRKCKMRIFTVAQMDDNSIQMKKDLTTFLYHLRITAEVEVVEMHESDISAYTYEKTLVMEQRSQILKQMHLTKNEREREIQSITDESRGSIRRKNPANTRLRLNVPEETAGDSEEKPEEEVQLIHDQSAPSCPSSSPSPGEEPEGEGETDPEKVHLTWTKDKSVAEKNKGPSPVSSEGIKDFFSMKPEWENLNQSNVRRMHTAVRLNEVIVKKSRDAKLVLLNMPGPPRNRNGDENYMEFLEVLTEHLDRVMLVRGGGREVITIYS

Structure (SMILES) | B-score of Tl+ flux slope (higher = more flux/activation; lower = inhibition)
CCn1c(SCC(=O)Nc2sc(C)c(C)c2C#N)nnc1C1CC1 | 0.253 (inactive)
COC(=O)c1c(C)oc(C)c1S(=O)(=O)NCc1ccc(Cl)cc1 | -0.208 (inactive)
CC1CCCN(S(=O)(=O)c2ccc(C(=O)Nc3nnc(-c4ccncc4)o3)cc2)C1 (stereo not drawn) | -0.0172 (inactive)
O=C(COC(=O)c1ccccc1C(=O)c1ccccc1)c1ccco1 | -0.42 (inactive)
Cc1c(C)c(C)c2[nH]c(=S)[nH]c2c1C | 0.63 (inactive)
CCOc1ccc(NC(=O)CN(C)CC(=O)NC(C)c2ccccc2)cc1OCC (stereo not drawn) | -0.692 (inactive)
Cc1ccc(C(=O)N/N=C\c2cc(Br)c(Br)o2)cn1 | 1.86 (inactive)
Cc1oc(C(N)=O)cc1COc1ccc(C(N)=O)cc1 | 2.17 (active)
Fc1ccc2nc(-c3ccccc3)nc(SCc3nnc(-c4ccccc4)o3)c2c1 | 41.8 (active)
COc1ccc(C(=O)N/N=C(\C)CC(=O)Nc2ccc(Cl)cn2)cc1 | -0.466 (inactive)
CCOC(=O)c1cnc(COc2ccccc2Cl)[nH]c1=O | 1.26 (inactive)
COC(=O)c1ccccc1N=Nc1c(C)[nH][nH]c1=O | 0.855 (inactive)
O=C(COc1ccccc1)N1CCN=C1SCc1cccc(F)c1 | 0.197 (inactive)
S=C(NN=C1CCN(Cc2ccccc2)CC1)NC1CCCCC1 | -3.5 (active)
Cc1nnc(SC(C(=O)c2ccccc2)c2ccccc2)[nH]c1=O (stereo not drawn) | -0.235 (inactive)
Cc1ccccc1Nc1nnc(SCC(=O)c2cc3ccccc3o2)s1 | -2.32 (inactive)
NS(=O)(=O)c1ccc(NC(=S)Nc2ccc(Br)c(Cl)c2)cc1 | 0.559 (inactive)
CN(C)S(=O)(=O)c1cccc(NC(=S)N/N=C/C(=O)c2ccccc2)c1 | 6.68 (active)
COc1ccccc1NC(=O)c1cc(Cl)nc2ccccc12 | 0.201 (inactive)
COC(=O)c1sccc1NC(=O)COc1ccc(Cl)cc1 | 0.143 (inactive)
Cc1ccc(NNC(=O)C2CCC2)cc1C | 0.435 (inactive)

Structure (SMILES) | B-score of Tl+ flux slope (higher = more flux/activation; lower = inhibition)
O=S(=O)(c1cccc(S(=O)(=O)N2CCC(n3nnc4ccccc43)CC2)c1)N1CCCCC1 | -6.25 (active)
CCn1c(CSCc2c(Cl)cccc2Cl)n[nH]c1=S | -0.136 (inactive)
Cn1cccc1C(C#N)c1ccccc1C#N (stereo not drawn) | 1.43 (inactive)
Fc1ccc(NC(=S)N2CCc3[nH]c4ccccc4c3C2)cc1 | -0.241 (inactive)
S=C(NCc1ccc(Cl)cc1)NC1CCCCC1 | -1.07 (inactive)
COc1ccc(OC)c2sc(NC(=O)C3COc4ccccc4O3)nc12 (stereo not drawn) | -1.33 (inactive)
CS(=O)(=O)N(CC(=O)N1CCN(c2ccc(F)cc2)CC1)C1CCCCC1 | -3.33 (active)
Cn1c(=O)c2c(nc(NCc3ccccc3)n2CC(N)=O)n(C)c1=O | 0.178 (inactive)
Cc1[nH]n(-c2ccc(Cl)cc2)c(=O)c1/C=N/n1c(C)nc2ccccc2c1=O | 1.71 (inactive)
C/C(=N\Nc1cccc(C(=O)O)c1)c1ccc2c(c1)Nc1ccccc1S2 | -3.29 (inactive)
COc1ccc([N+](=O)[O-])cc1NC(=O)COC(=O)/C=C/c1ccco1 | -3.66 (active)
CCC(C)[C@@H](C(=O)N1CCNCC1)n1cc(CCCCN)nn1 (stereo partly drawn) | 0.0703 (inactive)
CC(C)c1ccc(NC(=S)NNc2ccc(Cl)c(C(=O)O)c2)cc1 | 0.393 (inactive)
Fc1ccccc1/C=N/n1c(-c2cccnc2)n[nH]c1=S | -0.286 (inactive)
COc1ccc(CCN2C(=O)CC(N3CCC(C(N)=O)CC3)C2=O)cc1OC (stereo not drawn) | 0.129 (inactive)
CC(C)CN(CC(C)C)CC(O)CN(c1ccccc1)S(=O)(=O)c1ccccc1[N+](=O)[O-] (stereo not drawn) | -2.39 (inactive)
CCCOC(=O)CC1C(=O)NCCN1Cc1ccc(F)cc1 (stereo not drawn) | -4.12 (active)
CC(=O)NC(=S)NNC(=O)c1ccc(Br)cc1 | 5.47 (active)
CCCCNC(=O)c1ccc(-n2c(=S)[nH]c3ccccc3c2=O)cc1 | 1.81 (inactive)
Cc1ccc(/C=N\n2c(-c3ccccc3)n[nH]c2=S)s1 | 5.99 (active)
Cn1c(SCC(=O)N2CCOCC2)nnc1-c1ccc2ncccc2c1 | -0.0283 (inactive)

Structure (SMILES) | B-score of Tl+ flux slope (higher = more flux/activation; lower = inhibition)
Cc1cc(-c2n[nH]c(=S)n2/N=C/c2ccco2)n[nH]1 | -0.111 (inactive)
Cc1nc(N)sc1N=Nc1c(C)n(C)n(-c2ccccc2)c1=O | 0.0239 (inactive)
CCCc1ccc(C(=O)[C@@H]2[C@@H](C(C)=O)N3c4ccc(F)cc4C=C[C@@H]3[C@@]23C(=O)Nc2ccccc23)cc1 | 0.383 (inactive)
O=C(NC1(C(F)(F)F)NC(=O)N(C2CCCCC2)C1=O)c1ccco1 (stereo not drawn) | 0.89 (inactive)
CC(=O)NC(=S)Nc1ccc(NC(=O)c2cccnc2)cc1 | 1.03 (inactive)
Cc1ccc(C)c(SCc2nc3sc(C(=O)O)c(C)c3c(=O)[nH]2)c1 | 0.00809 (inactive)
C=CCC1(C#N)C(=S)NC(C)=C(C(=O)OCC)C1c1ccccc1 (stereo not drawn) | -0.00243 (inactive)
N#Cc1nc(-c2ccc(OCc3ccccc3)cc2)oc1NCCCN1CCOCC1 | 0.37 (inactive)
COc1ccc2[nH]c(C(=O)Nc3ccccc3Cl)cc2c1 | 0.0923 (inactive)
C/C(=N\NC(=S)Nc1ccc(C)cc1)c1cc2ccccc2o1 | 90.2 (active)
CC(Oc1ccc2ccccc2c1)C(=O)NNC(=S)NC(=O)c1ccco1 (stereo not drawn) | 25.4 (active)
CCn1c(O)c(N=NC2=NC(=O)CS2)c2cc(C)ccc21 | 8.24 (active)
CCOC(=O)C1CCN(C(=O)Nc2ccc(C)c(Cl)c2)CC1 | 0.0935 (inactive)
O=C(Nc1ccc(Br)cn1)c1ccc([N+](=O)[O-])o1 | 0.106 (inactive)
CCCCC(CC)CNC(=O)CCCCn1c(=O)[nH]c2ccsc2c1=O (stereo not drawn) | -0.707 (inactive)
CC(=O)Nc1cccc(NC(=O)c2c(-c3ccccc3)noc2C)c1 | -0.00829 (inactive)
COc1ccc(OCc2cccc(C(=O)N3CCCC3)c2)cc1 | 0.115 (inactive)
COc1ccnc(Oc2ccccc2)c1-c1ncn[nH]1 | 0.306 (inactive)
CN(C)S(=O)(=O)c1cccc(NC(=O)COC(=O)c2cc(=O)[nH]c(=O)[nH]2)c1 | -0.0283 (inactive)
CC(=O)Nc1ccc(C(=O)/C=C/c2ccc[nH]2)cc1 | 0.0206 (inactive)
O=C1CCCC(O)=C1N=Nc1ccc(S(=O)(=O)N2CCOCC2)cc1 | -0.62 (inactive)
